Reference: PubChem BioAssay (NCATS)
“And” between values parts separate entries of the source, which are not always exact repeats. Equal values may be shown once. Results filed as inconclusive are left out. Where a call stands in place of a potency, no number is given. The source holds several records for some structures; these can differ, active in one and inactive in another. Values without a mark were called inactive. The source made the active and inactive calls. Calls come from the whole dose curve; as a rule, active = well fitted inhibition curve with a large enough effect; inconclusive = small, poorly fitted or top-dose-only effect; inactive = flat fitted curve, though single readings scatter.

What was measured:
CRL-7250 = normal cell line; experiment: Cytotoxic Profiling of Annotated Libraries Using Quantitative High-Throughput Screening (AID 1296008); details: Five cell lines viability, CellTiter-Glo ATP luminescence, 48-72 h; max response: active compounds read low
In short: (§1)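 Cytotoxicity was measured as CellTiter-Glo ATP luminescence, read after 10 min at room temperature. Compound treatment of the cells lasted 48 or 72 hr at 37 degrees Celsius in a qHTS format.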

HEK293 = experiment: as above; details: Five cell lines viability, CellTiter-Glo ATP luminescence, 48-72 h; max response: active compounds read low
In short: as §1

HaCat [1] = experiment: as above; details: Five cell lines viability, CellTiter-Glo ATP luminescence, 48-72 h; max response: active compounds read low
In short: as §1

KB-3-1 = experiment: as above; details: Five cell lines viability, CellTiter-Glo ATP luminescence, 48-72 h; max response: active compounds read low
In short: as §1

NIH3T3 = experiment: as above; details: Five cell lines viability, CellTiter-Glo ATP luminescence, 48-72 h; max response: active compounds read low
In short: as §1

MCC-13 = experiment: qHTS assay to identify novel small-molecules to repurpose for Merkel cell carcinoma treatment (AID 1296009); details: MCC and control cell lines, CellTiter-Glo viability, 72 h; series mostly up to 46 µM
In short: (§2)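 After compound transfer in DMSO, plates were kept 72 hr at 37 degree celsius. Luminescent ATP signal from CellTiter-Glo served as viability measure, normalized against DMSO and no-cell controls.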

MCC-26 = experiment: as above; details: MCC and control cell lines, CellTiter-Glo viability, 72 h; series mostly up to 46 µM
In short: as §2

HACAT [2] = experiment: as above; details: MCC and control cell lines, CellTiter-Glo viability, 72 h; series mostly up to 44.8 µM
In short: as §2

HEK293T = experiment: as above; details: MCC and control cell lines, CellTiter-Glo viability, 72 h; at 44.8 µM (top of the series) unless noted
In short: as §2

MKL-1 = experiment: as above; details: MCC and control cell lines, CellTiter-Glo viability, 72 h; series mostly up to 46 µM
In short: as §2
Note: nearly all actives have a fitted effect of over 60% in size.
Potency is the fitted concentration of half-maximal effect.

Row | SMILES | Potency (CRL-7250) | max response (CRL-7250) | Potency (HEK293) | Potency (HaCat [1]) | Potency (KB-3-1) | Potency (NIH3T3) | Potency (MCC-13) | Potency (MCC-26) | max response (HEK293) | outcome (HEK293) | outcome (HaCat [1]) | max response (KB-3-1) | outcome (KB-3-1) | max response (NIH3T3) | Potency (HACAT [2]) | outcome (HEK293T) | Potency (MKL-1) | outcome (CRL-7250) | max response (HaCat [1]) | outcome (NIH3T3)
1 | CC(C)CC(=O)Nc1n[nH]c2c1CN(C(=O)C1CCN(C)CC1)C2(C)C | 1.48 µM (active) | -90.6% | 372 nM (active) and 326 nM (active) | 9.35 µM (active) and 2.31 µM (active) | 2.35 µM (active) and 2.91 µM (active) | 16.6 µM (active) | inactive | 18.7 µM (active) |  |  |  |  |  |  |  |  |  |  |  | 
2 | Cc1c(Cn2c(C)nc3c(C(=O)O)cc(N4CCOCC4)cc32)cccc1C(F)(F)F |  | -5.25% |  |  |  |  | inactive |  | -8.46% | inactive | inactive | 6.95% | inactive | 3.21% and -3.58% | inactive | inactive | inactive |  |  | 
3 | O=C(c1cncc(Br)c1)N1CCC(N2CCCC2)CC1 |  | -7.35% |  |  |  |  | inactive | inactive | 2.69% and -9.71% |  |  | 1.64% | inactive | 4.3% and 2.16% |  |  | inactive | inactive | 2.29% and 3.12% | 
4 | COc1cc2c(Nc3ccc(NC(=O)c4ccccc4)cc3)ncnc2cc1OCCCN1CCOCC1 |  | 5% | 23.1 µM (active) | 7.31 µM (active) |  | 14.6 µM (active) | inactive | inactive | -7.34% |  |  | -17.8% |  |  |  |  |  |  |  | 
5 | OCc1ccc(-c2ccc(-c3ccc(CO)s3)o2)s1 |  | -8.37% | 0.142 µM (active) |  | 2.82 µM (active) |  |  | inactive |  |  | inactive | -70.8% |  | -23.8% | inactive |  |  |  | 4.62% | 
6 | O=c1c2ccccc2nc2n1CCc1c-2[nH]c2ccccc12 |  | 3.31% |  |  |  |  | inactive | inactive | -12.5% |  | inactive | 4.3% and 8.09% |  | 0.849% and 0.542% | inactive |  | inactive |  | -7.58% | 
7 | CCOc1ccccc1OCCNC(C)Cc1ccc(OC)c(S(N)(=O)=O)c1 (stereo not given) |  | 3.17% |  |  |  |  | inactive |  | -25.2% |  | inactive | 7.71% | inactive | -0.288% | inactive |  | inactive | inactive | -9.05% | inactive
8 | CS(=O)(=O)c1ccc(-c2cnc(N)c(C(=O)Nc3ccccc3)n2)cc1 |  | -11% | 11.6 µM (active) |  |  | 14.8 µM (active) and 5.17 µM (active) | inactive | inactive |  |  | inactive |  | inactive |  | inactive |  | inactive | inactive | -14.1% | 
9 | CC1(O)CC(c2nc(-c3ccc4ccc(-c5ccccc5)nc4c3)c3c(N)nccn23)C1 (stereo not given) | 11.8 µM (active) | -9.35% |  |  |  | 16.6 µM (active) | inactive |  |  |  | inactive |  |  |  | inactive |  |  |  | -1.26% | 
10 | CN(C1CCc2c(c3ccccc3n2CC(=O)O)C1)S(=O)(=O)c1ccc(F)cc1 (stereo not given) |  | 3.48% and -10.1% |  |  |  |  | inactive | inactive | -3% and -8.76% | inactive | inactive | 7.37% | inactive |  | inactive | inactive | inactive | inactive | -11.8% and -5.06% | inactive
11 | Cc1ccc(CN2CCNCC2)cc1NC(=O)CNc1ccc(F)c(F)c1 |  |  |  |  |  |  | inactive | inactive | -5.99% | inactive | inactive | 4% | inactive | -3.35% and 3.71% | inactive | inactive | inactive | inactive |  | 
12 | COc1ccc2c(c1)CC[C@@H](CN(C)CC(=O)O)[C@H]2c1ccccc1 |  | -2.88% | 2.64 µM (active) |  | 3.32 µM (active) | 7.43 µM (active) |  |  | 2.06% |  |  | 2.76% |  |  |  |  |  |  | 0.39% | inactive
